# Laboratory results taken from the supplement of paper PMC10849652.
# Targets with a hit are over-represented here; the source holds about 7,900 in all. About 0.6% of all pairs of compound and target were hits. A number with no mark means an inactive call.
# What was measured:
# Test in all cases: log2 fold change, soluble protein after heating vs DMSO (PISA); higher = thermal stabilisation; K562 cells, 10 uM, 30 min; active = over 0.2 and 3.5 SD of the protein, either way, in both replicates (recomputed)
# bafetinib = compound: Cc1ccc(NC(=O)c2ccc(CN3CC[C@H](N(C)C)C3)c(C(F)(F)F)c2)cc1Nc1nccc(-c2cncnc2)n1 [bafetinib]
# Procedure, shortened: (§1)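 K562 cells at 2×10^6 cells/mL were given 10 μM compound for 30 min. Aliquots then went through 3 min of heating across 48°C-58°C, were pooled, and were extracted in PBS with 0.5% NP-40 at 4°C, and the supernatant after 21,000xg for 90 min was quantified by TMTpro 16plex LC-MS/MS with channel sums equalised. Thermal stability relative to control samples, from duplicates, is given as log2 fold change.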
# [1] = compound: Cc1cccc(CC(=O)N2CCc3c2ccc(-c2cn(C)c4ncnc(N)c24)c3F)n1
# Procedure, shortened: as §1
# nilotinib = compound: Cc1cn(-c2cc(NC(=O)c3ccc(C)c(Nc4nccc(-c5cccnc5)n4)c3)cc(C(F)(F)F)c2)cn1 [nilotinib]
# Procedure, shortened: as §1
# [2] = compound: Cc1nc(Nc2n[nH]c3c2CN(C(=O)N[C@H](CN(C)C)c2ccccc2)C3(C)C)c2sccc2n1
# Procedure, shortened: as §1
# dasatinib = compound: Cc1nc(Nc2ncc(C(=O)Nc3c(C)cccc3Cl)s2)cc(N2CCN(CCO)CC2)n1 [dasatinib]
# Procedure, shortened: as §1
# [3] = compound: Cc1ncc(-c2ccnc(Nc3ccc(S(C)(=O)=O)cc3)n2)n1C(C)C
# Procedure, shortened: as §1
# [4] = compound: Cn1cc(-c2ccc3c(c2)CCN3C(=O)Cc2cccc(C(F)(F)F)c2)c2c(N)ncnc21
# Procedure, shortened: as §1
# [5] = compound: Cn1cc(-c2ccc3nnc(C(F)(F)c4ccc5ncccc5c4)n3n2)cn1
# Procedure, shortened: as §1
# tipifarnib = compound: Cn1cncc1[C@@](N)(c1ccc(Cl)cc1)c1ccc2c(c1)c(-c1cccc(Cl)c1)cc(=O)n2C [tipifarnib]
# Procedure, shortened: as §1
# mubritinib = compound: FC(F)(F)c1ccc(/C=C/c2nc(COc3ccc(CCCCn4ccnn4)cc3)co2)cc1 [mubritinib]
# Procedure, shortened: as §1
# [6] = compound: NC(=O)Nc1cc(-c2cccc(F)c2)sc1C(=O)N[C@H]1CCCNC1
# Procedure, shortened: as §1
# [7] = compound: NC(=O)c1cnc(N[C@@H]2CCCC[C@@H]2N)nc1Nc1cccc(-n2nccn2)c1
# Procedure, shortened: as §1
# [8] = compound: NC1(c2ccc(-c3nc4ccn5c(=O)[nH]nc5c4cc3-c3ccccc3)cc2)CCC1
# Procedure, shortened: as §1
# [9] = compound: NCC(=O)Nc1ccc(-n2nc(C(F)(F)F)cc2-c2ccc3c(ccc4ccccc43)c2)cc1
# Procedure, shortened: as §1
# entinostat = compound: Nc1ccccc1NC(=O)c1ccc(CNC(=O)OCc2cccnc2)cc1 [entinostat]
# Procedure, shortened: as §1
# vorinostat = compound: O=C(CCCCCCC(=O)Nc1ccccc1)NO [vorinostat]
# Procedure, shortened: as §1
# citarinostat = compound: O=C(CCCCCCNC(=O)c1cnc(N(c2ccccc2)c2ccccc2Cl)nc1)NO [citarinostat]
# Procedure, shortened: as §1
# silmitasertib = compound: O=C(O)c1ccc2c(c1)nc(Nc1cccc(Cl)c1)c1ccncc12 [silmitasertib]
# Procedure, shortened: as §1
# [10] = compound: O=C1NC(=O)C(c2cnc3ccccn23)=C1c1cn2c3c(cc(F)cc13)CN(C(=O)N1CCCCC1)CC2
# Procedure, shortened: as §1
# [11] = compound: c1cc(OCCN2CCCCC2)cc(-c2n[nH]c3ccc(-c4nnc[nH]4)cc23)c1
# Procedure, shortened: as §1
# Sequence of UniProt P52294 (P52294 whole entry, looked up): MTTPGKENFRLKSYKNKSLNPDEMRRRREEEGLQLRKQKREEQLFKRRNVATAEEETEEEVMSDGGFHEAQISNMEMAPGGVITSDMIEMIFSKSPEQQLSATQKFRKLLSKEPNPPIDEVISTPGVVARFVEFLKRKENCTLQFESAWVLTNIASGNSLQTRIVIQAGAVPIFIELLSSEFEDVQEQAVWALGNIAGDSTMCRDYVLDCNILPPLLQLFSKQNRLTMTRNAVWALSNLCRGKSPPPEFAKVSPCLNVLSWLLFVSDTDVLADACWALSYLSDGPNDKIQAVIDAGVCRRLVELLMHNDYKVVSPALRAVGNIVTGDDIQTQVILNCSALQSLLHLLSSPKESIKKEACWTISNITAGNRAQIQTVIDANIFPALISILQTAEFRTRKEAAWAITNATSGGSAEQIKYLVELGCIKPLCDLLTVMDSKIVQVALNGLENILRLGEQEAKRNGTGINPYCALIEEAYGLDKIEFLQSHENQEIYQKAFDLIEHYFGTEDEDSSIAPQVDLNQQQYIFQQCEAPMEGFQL
# Sequence of UniProt O94829 (O94829 whole entry, looked up): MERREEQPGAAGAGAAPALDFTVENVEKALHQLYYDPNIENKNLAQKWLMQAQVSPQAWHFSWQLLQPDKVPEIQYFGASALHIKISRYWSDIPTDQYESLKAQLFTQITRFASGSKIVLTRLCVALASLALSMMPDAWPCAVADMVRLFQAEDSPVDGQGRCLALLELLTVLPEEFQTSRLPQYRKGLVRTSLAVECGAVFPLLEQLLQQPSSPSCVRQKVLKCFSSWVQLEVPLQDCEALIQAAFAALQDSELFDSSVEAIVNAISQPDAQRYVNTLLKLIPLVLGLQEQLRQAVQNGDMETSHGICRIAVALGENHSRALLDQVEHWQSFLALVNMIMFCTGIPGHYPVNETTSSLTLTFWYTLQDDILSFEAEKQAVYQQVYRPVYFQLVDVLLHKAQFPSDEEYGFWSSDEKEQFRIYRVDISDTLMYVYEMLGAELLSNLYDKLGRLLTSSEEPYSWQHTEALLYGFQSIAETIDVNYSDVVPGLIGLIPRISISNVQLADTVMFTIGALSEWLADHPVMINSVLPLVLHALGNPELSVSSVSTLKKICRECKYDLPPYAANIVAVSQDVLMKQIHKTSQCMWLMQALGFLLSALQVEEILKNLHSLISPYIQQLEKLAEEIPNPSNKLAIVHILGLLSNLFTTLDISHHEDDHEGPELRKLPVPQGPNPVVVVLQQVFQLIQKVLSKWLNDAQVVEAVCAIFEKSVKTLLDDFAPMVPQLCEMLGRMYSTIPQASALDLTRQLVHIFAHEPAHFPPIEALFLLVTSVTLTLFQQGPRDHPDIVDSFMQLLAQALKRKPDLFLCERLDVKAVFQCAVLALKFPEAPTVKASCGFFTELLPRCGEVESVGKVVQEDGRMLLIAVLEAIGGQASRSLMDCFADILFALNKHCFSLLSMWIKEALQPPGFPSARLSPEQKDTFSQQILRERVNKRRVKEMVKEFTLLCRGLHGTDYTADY
# Sequence of UniProt Q15648 (Q15648 whole entry, looked up): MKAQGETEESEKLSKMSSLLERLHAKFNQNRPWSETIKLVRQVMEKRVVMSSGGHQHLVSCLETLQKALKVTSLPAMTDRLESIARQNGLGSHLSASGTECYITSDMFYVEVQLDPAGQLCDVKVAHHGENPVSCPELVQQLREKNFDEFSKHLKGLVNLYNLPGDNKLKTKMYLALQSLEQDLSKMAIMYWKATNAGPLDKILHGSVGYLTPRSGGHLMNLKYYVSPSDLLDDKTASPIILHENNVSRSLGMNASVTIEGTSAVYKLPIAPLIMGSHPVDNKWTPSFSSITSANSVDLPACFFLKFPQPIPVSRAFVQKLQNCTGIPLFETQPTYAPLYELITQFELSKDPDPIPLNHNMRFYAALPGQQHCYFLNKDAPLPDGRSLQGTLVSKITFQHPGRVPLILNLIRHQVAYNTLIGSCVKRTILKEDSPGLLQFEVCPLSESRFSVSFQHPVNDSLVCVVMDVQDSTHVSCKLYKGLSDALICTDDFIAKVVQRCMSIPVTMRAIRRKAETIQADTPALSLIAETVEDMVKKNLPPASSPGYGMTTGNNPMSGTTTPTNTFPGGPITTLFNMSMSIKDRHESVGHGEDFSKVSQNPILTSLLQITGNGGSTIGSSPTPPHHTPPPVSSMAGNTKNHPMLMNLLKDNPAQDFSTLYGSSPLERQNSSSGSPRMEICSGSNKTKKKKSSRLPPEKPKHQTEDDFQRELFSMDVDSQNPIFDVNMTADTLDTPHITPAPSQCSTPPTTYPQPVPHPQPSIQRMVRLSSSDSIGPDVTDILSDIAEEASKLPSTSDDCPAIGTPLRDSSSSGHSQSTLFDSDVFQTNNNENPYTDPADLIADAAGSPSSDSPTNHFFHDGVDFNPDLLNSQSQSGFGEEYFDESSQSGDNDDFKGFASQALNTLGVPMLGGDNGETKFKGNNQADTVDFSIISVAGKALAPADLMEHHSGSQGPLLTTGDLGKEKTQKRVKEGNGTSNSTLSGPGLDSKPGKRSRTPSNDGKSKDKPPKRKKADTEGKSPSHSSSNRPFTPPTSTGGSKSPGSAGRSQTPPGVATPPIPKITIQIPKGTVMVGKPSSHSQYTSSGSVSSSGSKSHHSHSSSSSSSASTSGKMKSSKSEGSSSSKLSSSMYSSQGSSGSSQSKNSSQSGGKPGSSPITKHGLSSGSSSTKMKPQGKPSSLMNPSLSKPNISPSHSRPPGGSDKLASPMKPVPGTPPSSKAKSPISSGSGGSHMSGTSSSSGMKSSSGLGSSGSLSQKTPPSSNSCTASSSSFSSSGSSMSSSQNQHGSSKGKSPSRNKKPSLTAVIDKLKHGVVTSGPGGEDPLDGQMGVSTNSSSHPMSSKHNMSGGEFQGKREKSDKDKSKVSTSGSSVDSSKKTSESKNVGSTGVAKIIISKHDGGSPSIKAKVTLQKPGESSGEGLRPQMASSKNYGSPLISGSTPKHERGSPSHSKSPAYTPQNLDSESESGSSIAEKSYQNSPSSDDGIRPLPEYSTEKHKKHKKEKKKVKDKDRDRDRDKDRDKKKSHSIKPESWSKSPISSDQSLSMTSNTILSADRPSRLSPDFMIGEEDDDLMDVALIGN
# Sequence of UniProt Q9H9P8 (Q9H9P8 whole entry, looked up): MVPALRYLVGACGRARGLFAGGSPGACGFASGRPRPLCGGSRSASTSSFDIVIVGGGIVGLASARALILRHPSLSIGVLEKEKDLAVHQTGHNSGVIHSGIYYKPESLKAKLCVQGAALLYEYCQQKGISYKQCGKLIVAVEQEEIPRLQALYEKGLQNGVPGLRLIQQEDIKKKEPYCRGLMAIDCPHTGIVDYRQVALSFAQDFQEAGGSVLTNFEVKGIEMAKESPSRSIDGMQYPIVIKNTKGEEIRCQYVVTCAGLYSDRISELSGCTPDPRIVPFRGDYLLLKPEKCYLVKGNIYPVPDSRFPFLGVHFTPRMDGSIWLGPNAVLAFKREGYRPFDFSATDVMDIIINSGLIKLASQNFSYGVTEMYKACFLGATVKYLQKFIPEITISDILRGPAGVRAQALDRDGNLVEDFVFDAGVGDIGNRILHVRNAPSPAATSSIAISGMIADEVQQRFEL
# Sequence of UniProt P48449 (P48449 whole entry, looked up): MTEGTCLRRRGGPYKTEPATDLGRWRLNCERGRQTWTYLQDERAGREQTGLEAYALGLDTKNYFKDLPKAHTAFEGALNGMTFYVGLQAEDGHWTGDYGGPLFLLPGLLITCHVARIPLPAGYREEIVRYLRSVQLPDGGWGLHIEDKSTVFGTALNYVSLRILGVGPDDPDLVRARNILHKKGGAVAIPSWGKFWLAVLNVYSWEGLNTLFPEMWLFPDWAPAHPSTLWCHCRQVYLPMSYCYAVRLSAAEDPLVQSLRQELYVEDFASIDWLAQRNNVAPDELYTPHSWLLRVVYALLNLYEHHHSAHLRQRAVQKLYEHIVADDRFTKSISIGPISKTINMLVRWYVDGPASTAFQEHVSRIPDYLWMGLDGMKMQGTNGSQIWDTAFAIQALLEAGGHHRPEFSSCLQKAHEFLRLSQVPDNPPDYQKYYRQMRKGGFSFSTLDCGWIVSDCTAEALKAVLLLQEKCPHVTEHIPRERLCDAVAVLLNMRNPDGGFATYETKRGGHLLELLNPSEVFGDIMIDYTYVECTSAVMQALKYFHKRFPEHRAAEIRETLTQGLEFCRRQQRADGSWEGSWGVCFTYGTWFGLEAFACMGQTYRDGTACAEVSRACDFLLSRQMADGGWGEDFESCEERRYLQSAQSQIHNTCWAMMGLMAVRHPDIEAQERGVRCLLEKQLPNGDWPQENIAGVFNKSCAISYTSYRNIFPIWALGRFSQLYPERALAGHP
# Sequence of UniProt Q14653 (Q14653 whole entry, looked up): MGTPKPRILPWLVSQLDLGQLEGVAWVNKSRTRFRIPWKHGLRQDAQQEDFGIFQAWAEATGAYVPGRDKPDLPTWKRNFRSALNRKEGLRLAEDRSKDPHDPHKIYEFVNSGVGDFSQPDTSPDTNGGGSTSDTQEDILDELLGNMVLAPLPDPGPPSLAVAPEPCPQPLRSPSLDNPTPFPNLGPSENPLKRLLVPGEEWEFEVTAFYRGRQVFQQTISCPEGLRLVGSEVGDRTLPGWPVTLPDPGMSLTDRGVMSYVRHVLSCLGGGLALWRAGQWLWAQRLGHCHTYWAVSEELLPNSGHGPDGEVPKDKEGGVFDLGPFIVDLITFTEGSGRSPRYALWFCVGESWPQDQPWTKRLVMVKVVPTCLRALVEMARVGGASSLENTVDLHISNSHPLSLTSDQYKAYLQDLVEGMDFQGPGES
# Sequence of UniProt Q8NC54 (Q8NC54 whole entry, looked up): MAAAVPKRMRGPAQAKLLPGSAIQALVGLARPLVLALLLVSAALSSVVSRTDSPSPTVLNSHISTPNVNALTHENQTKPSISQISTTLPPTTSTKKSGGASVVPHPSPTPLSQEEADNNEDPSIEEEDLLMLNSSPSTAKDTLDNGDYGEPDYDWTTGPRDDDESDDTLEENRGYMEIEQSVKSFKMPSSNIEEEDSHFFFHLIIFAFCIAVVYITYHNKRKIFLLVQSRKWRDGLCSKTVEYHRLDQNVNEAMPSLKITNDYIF
Target,log2 fold change (bafetinib),log2 fold change [1],log2 fold change (nilotinib),log2 fold change [2],log2 fold change (dasatinib),log2 fold change [3],log2 fold change [4],log2 fold change [5],log2 fold change (tipifarnib),log2 fold change (mubritinib),log2 fold change [6],log2 fold change [7],log2 fold change [8],log2 fold change [9],log2 fold change (entinostat),log2 fold change (vorinostat),log2 fold change (citarinostat),log2 fold change (silmitasertib),log2 fold change [10],log2 fold change [11]
L2HGDH (UniProt Q9H9P8),-0.089,-0.037,0.06,0.002,-0.046,-0.002,0.077,0.053,0.021,0.061,-0.035,-0.026,-0.145,0.007,-0.012,-0.014,0.029,0.15,-0.053,0.029
IRF3 (UniProt Q14653),0.033,0.023,0.066,-0.191,-0.1,-0.04,0.106,0.005,-0.023,0.039,0.221 (active),-0.021,-0.021,-0.022,-0.078,0.06,0.028,-0.044,-0.047,-0.028
MIEF1 (UniProt L0R8F8),-0.077,-0.001,-0.1,0.067,0.001,-0.093,0.022,-0.053,-0.03,-0.039,0.085,0.094,0.047,0.002,0.007,-0.012,0.039,-0.021,-0.063,-0.056
KIAA1324L (UniProt A8MWY0),-0.099,0.022,0.042,-0.031,0.025,-0.003,0.022,0.029,0.047,0.091,-0.016,-0.015,-0.138,0.009,-0.067,0.003,0.004,-0.014,-0.013,-0.094
IPO13 (UniProt O94829),-0.11,-0.006,-0.001,-0.094,-0.021,0.071,-0.022,-0.025,-0.106,0.06,0.051,-0.101,-0.206,-0.112,0.012,0.138,0.067,0.081,-0.046,-0.175
LIMA1 isoform 4 (UniProt Q9UHB6),-0.115,0.019,-0.136,-0.112,0.179,0.052,-0.154,-0.071,0.088,0.019,0.062,-0.045,0.081,0.006,0.004,0.067,-0.024,-0.006,-0.073,-0.012
KCT2 (UniProt Q8NC54),-0.114,0.045,-0.01,-0.023,0.045,0.021,0.01,0.073,0.125,0.052,0.047,-0.029,-0.378 (active),0.013,-0.054,0.022,0.05,0.035,0.047,-0.02
LNPEP (UniProt Q9UIQ6),-0.056,-0.007,0.017,0.026,0.033,-0.024,0.014,-0.007,0.008,0.035,0.037,0.011,-0.037,0.019,-0.028,-0.007,0.056,0.002,0.004,-0.022
IWS1 (UniProt Q96ST2),0.018,-0.022,-0.024,0.092,-0.054,0.311 (active),-0.013,0.022,-0.021,0.035,-0.049,0.034,-0.028,-0.171,0.012,-0.008,-0.059,0.054,-0.032,0
KPNA1 (UniProt P52294),0,-0.02,-0.103,-0.074,0.003,0.047,-0.089,-0.008,-0.088,-0.06,-0.02,-0.014,-0.047,-0.058,0.099,0.036,0.166,0.088,0.064,-0.037
KDM5D isoform 3 (UniProt Q9BY66),0.208,-0.049,0.089,-0.054,-0.289,-0.047,-0.026,0.058,-0.044,0.203,-0.038,-0.012,-0.134,-0.025,0.135,0.006,0.198,0.176,0,-0.096
MED1 (UniProt Q15648),0.016,-0.018,0.057,0,0.037,-0.217 (active),-0.064,-0.089,0.069,0.004,0.027,-0.064,0.002,-0.113,-0.018,0.05,-0.001,-0.002,0.063,-0.124
LSS (UniProt P48449),0.393,0,-0.046,0.047,0,0.013,0.145,0,-0.039,0.193,0.017,0.108,0.142,-0.049,0.003,0.052,-0.01,0.001,-0.001,-0.033
MDN1 (UniProt Q9NU22),-0.094,0,-0.15,-0.195,-0.245,-0.089,0.02,0.011,-0.052,-0.089,-0.002,-0.087,-0.138,-0.058,0.112,0.098,0.075,-0.037,-0.032,0.082
IGF2R (UniProt P11717),-0.338 (active),0.021,-0.02,-0.087,-0.023,0.021,0,0.023,0.045,0.003,-0.032,0.03,-0.546 (active),0.006,-0.008,0,0.07,0.021,-0.063,-0.184
MICU1 isoform 3 (UniProt Q9BPX6),-0.098,0.106,-0.037,-0.012,-0.065,-0.022,-0.012,-0.055,-0.019,-0.064,-0.048,-0.022,-0.012,0.039,0.016,0.017,0.053,0.117,0.027,-0.085
